A short description of test [1]: qHTS assay for small molecules that induce genotoxicity in human embryonic kidney cells expressing luciferase-tagged ATAD5 (AID 651632). Also: nearly all actives have a fitted effect of over 15% in size. Also: potency is read from the fitted curve at half-maximal effect. In outline: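 Reporter cells (HEK293T) express luciferase-tagged ATAD5, a protein that accumulates after DNA damage. Treat 16 hr at 37C/5% CO2, add Amplite, wait 30 min at RT, and read luminescence.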
For orientation: qHTS replaces the single test concentration by a dilution series.

Test [2] can be described thus: qHTS assay for small molecule agonists of the p53 signaling pathway - cell viability (AID 651633; calls by dose curve; also: nearly all actives have a fitted effect of over 30% in size; also: potency is read from the fitted curve at half-maximal effect). The method, boiled down:
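p53RE-bla cells, seeded at 4,000 per well and rested 5 h at 37 C/5% CO2, received compounds in DMSO for 16 h at 37 C. CellTiter-Glo was then added, and luminescence was read after 30 min at room temperature to gauge cytotoxicity.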

Test [3] in a line: qHTS assay for small molecule disruptors of the mitochondrial membrane potential - cell viability (AID 720634; calls by dose curve;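 also: human HepG2 liver cancer cells; series mostly up to about 83 µM; nearly all actives have a fitted effect of over 20% in size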). In outline:
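Measuring cytotoxicity alongside mitochondrial potential, the screen quantified ATP by luminescence in HepG2 cells after 1 hr compound incubation and a 30 min room-temperature CellTiter-Glo step.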

Test [4] in a line: qHTS assay to test for compound auto fluorescence at 535 nm (green) in HepG2 cells (AID 720675).
Test [5] is described as follows: qHTS assay to test for compound auto fluorescence at 590 nm (red) in HEK293 cells (AID 720679). In outline:
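Using HEK293 cells at 2,000 per well, the screen added 23 nL of each compound after cell attachment and incubated overnight (37C, 5% CO2). The plate reader then captured red-label fluorescence, Ex/Em 540/590nm.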

Test [6] is described as follows: qHTS assay to test for compound auto fluorescence at 460 nm (blue) in HEK293 cell free culture (AID 720681). In outline: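 Test compounds were pinned into cell-free culture medium (DMEM with 10% FBS) and fluorescence was read directly at Ex/Em 405/460 nm. Signals were expressed as fluorescence equivalents of triamterene, with DMSO vehicle as control.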
Test [7] is described as follows: qHTS assay to test for compound auto fluorescence at 535 nm (green) in HEK293 cell free culture (AID 720682). The method, boiled down:
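Fluorescein serves as the green reference fluorophore; each compound's intrinsic emission at 535 nm (excitation 485 nm) is reported as an equivalent amount of that dye, measured in serum-containing DMEM without cells.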

A short description of test [8]: qHTS assay to test for compound auto fluorescence at 590 nm (red) in HepG2 cell free culture (AID 720684). The method, boiled down:
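Red fluorescence (540 nm excitation, 590 nm emission) was measured after compound transfer into cell-free MEM supplemented with 10% FBS. Values are equivalencies against Rose Bengal sodium.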

Test [9] can be described thus: qHTS assay to test for compound auto fluorescence at 460 nm (blue) in HepG2 cell free culture (AID 720685). The method, boiled down:
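Compound (23 nL) or DMSO pinned into cell-free MEM with 10% FBS; blue fluorescence read at 405/460 nm excitation/emission, expressed as auto-fluorescence equivalency to triamterene.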

Test [10] is described as follows: qHTS assay to test for compound auto fluorescence at 535 nm (green) in HepG2 cell free culture (AID 720686).
A short description of test [11]: qHTS assay to test for compound auto fluorescence at 460 nm (blue) in HepG2 cells (AID 720687). The method, boiled down: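 Cells (2,000/well in MEM with 10% FBS) attached overnight at 37 C, then were exposed to compound or DMSO for 1 hr at 37 C, 5% CO2. Fluorescence read at Ex/Em 405/460 nm, expressed as triamterene-equivalent signal.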
A short description of test [12]: qHTS assay to identify small molecule antagonists of the androgen receptor (AR) signaling pathway - cell viability counter screen (AID 743033; also: nearly all actives have a fitted effect of over 45% in size; also: potency is read from the fitted curve at half-maximal effect).
Test [13] is described as follows: qHTS assay to identify small molecule antagonists of the androgen receptor (AR) signaling pathway using the MDA cell line - cell viability counter screen (AID 743041; also: nearly all actives have a fitted effect of over 45% in size). In outline:
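MDA-kb2 AR-luc human breast carcinoma cells (MMTV-luciferase, AR/GR responsive) were treated with compounds plus R1881 agonist for 16 h at 37 °C. Viability was read as CellTiter-Fluor fluorescence in the same wells as the reporter assay.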

The nature of test [14]: qHTS assay to identify small molecule antagonists of the estrogen receptor alpha (ER-alpha) signaling pathway - cell viability counter screen (AID 743074; calls by dose curve;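 also: HEK293 cells carrying ER-alpha-UAS-bla reporter stimulated with 17beta-estradiol; nearly all actives have a fitted effect of over 45% in size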; also: potency is read from the fitted curve at half-maximal effect).
The nature of test [15]: qHTS assay to identify small molecule antagonists of the estrogen receptor alpha (ER-alpha) signaling pathway using the BG1 cell line - cell viability counter screen (AID 743081).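 Also: compound given together with 17beta-estradiol as the ER stimulus; series mostly up to about 70 µM; nearly all actives have a fitted effect of over 45% in size.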
Another test deals with Aromatase (Homo sapiens) (UniProt P11511). The test is described as follows: qHTS assay to identify aromatase inhibitors (AID 743083). Also: series mostly up to about 70 µM; nearly all actives have a fitted effect of over 55% in size.
The nature of test [16]: qHTS assay to identify aromatase inhibitors - cell viability counter screen (AID 743084).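 Also: cells stimulated with testosterone during compound exposure; nearly all actives have a fitted effect of over 55% in size.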
In test [17] the target is Aryl hydrocarbon receptor (Homo sapiens) (UniProt P35869). The test is described as follows: qHTS assay to identify small molecule that activate the aryl hydrocarbon receptor (AhR) signaling pathway (AID 743085). Also: nearly all actives have a fitted effect of over 15% in size. Also: potency is read from the fitted curve at half-maximal effect.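 As to activation: HG2L7.5c1 human HepG2 liver cells with stably integrated DRE-driven firefly reporter; series mostly up to about 70 µM.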 In outline: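 Cell line HG2L7.5c1 (human hepatoma, 20× DRE-luc). Plated, 5 h 37C, compound/DMSO added, 24 h 37C. CellTiter-Fluor 30 min 37C → fluorescence; then ONE-Glo 30 min RT → luminescence.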

Test [18] can be described thus: qHTS assay to identify small molecule phospholipidosis (PLD) inducers (AID 1259344; active = well fitted curve in the direction sought with a large enough effect; an effect the other way counts as inactive or inconclusive). The method, boiled down:
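HepG2 cells on collagen I, attached 4 h at 37 C, were co-treated with compound and LipidTOX Red dye for 24 h at 37 C, then fixed with paraformaldehyde plus Hoechst 33342 and imaged by high-content microscopy for phospholipid accumulation.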

For test [19], the target named is Nuclear receptor subfamily 1 group I member 2 (Rattus norvegicus) (UniProt Q9R1A7). Briefly: Rat pregnane X receptor (rPXR) activation by small molecules, qHTS assay (AID 1346983). Also: nearly all actives have a fitted effect of over 20% in size. The note with it: rPXR luciferase reporter cells, One-Glo luminescence, 24 h; max activation: stronger effect = higher value. The method, boiled down: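 Cell-based rPXR luciferase reporter assay, 2,000 cells per well, rested 5hr at 37 C before compound addition in DMSO, then 24 hr at 37 C. One-Glo reagent was added and luminescence read after 30 min at room temperature.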

The structures appear in SMILES notation. A number with no mark means an inactive call. Records with an inconclusive call do not appear. Active and inactive are the calls of the source. Unless noted, calls follow the shape of the dose curve; as a rule, active = well fitted curve in the direction sought with a large enough effect in the repeat runs; inconclusive = weak or mixed curves; inactive = no such curve, though single readings can be large; an effect the other way counts as inactive or inconclusive.
% is scaled to controls: 0 for no effect and ±100 for the full control effect.

Sequence of Aromatase (Homo sapiens) (P11511 whole entry, looked up): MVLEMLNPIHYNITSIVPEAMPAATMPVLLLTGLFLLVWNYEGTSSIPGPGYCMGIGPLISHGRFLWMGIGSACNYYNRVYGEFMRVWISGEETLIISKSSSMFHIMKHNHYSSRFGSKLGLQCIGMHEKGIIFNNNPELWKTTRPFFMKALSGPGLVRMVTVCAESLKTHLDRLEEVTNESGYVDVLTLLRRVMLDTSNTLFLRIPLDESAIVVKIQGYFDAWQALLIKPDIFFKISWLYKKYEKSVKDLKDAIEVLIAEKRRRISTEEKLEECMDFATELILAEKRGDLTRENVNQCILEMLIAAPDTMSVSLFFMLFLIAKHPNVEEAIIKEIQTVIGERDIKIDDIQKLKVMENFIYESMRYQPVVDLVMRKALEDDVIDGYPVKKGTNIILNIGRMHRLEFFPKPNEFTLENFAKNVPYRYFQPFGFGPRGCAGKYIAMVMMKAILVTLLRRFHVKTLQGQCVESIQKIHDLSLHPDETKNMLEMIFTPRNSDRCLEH
Sequence of Nuclear receptor subfamily 1 group I member 2 (Rattus norvegicus) (Q9R1A7 whole entry, looked up): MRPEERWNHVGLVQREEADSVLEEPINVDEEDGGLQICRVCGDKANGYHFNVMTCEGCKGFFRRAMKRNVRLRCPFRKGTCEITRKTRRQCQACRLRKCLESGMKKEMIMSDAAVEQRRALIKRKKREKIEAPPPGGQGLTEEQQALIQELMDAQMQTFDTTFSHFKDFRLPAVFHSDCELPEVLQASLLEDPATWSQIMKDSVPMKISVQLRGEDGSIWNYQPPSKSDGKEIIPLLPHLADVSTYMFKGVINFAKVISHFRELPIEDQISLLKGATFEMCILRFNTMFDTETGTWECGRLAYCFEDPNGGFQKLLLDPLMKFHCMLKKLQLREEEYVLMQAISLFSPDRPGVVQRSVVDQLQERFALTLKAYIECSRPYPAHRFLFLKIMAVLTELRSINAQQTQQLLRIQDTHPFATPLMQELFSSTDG
Sequence of Aryl hydrocarbon receptor (Homo sapiens) (P35869 whole entry, looked up): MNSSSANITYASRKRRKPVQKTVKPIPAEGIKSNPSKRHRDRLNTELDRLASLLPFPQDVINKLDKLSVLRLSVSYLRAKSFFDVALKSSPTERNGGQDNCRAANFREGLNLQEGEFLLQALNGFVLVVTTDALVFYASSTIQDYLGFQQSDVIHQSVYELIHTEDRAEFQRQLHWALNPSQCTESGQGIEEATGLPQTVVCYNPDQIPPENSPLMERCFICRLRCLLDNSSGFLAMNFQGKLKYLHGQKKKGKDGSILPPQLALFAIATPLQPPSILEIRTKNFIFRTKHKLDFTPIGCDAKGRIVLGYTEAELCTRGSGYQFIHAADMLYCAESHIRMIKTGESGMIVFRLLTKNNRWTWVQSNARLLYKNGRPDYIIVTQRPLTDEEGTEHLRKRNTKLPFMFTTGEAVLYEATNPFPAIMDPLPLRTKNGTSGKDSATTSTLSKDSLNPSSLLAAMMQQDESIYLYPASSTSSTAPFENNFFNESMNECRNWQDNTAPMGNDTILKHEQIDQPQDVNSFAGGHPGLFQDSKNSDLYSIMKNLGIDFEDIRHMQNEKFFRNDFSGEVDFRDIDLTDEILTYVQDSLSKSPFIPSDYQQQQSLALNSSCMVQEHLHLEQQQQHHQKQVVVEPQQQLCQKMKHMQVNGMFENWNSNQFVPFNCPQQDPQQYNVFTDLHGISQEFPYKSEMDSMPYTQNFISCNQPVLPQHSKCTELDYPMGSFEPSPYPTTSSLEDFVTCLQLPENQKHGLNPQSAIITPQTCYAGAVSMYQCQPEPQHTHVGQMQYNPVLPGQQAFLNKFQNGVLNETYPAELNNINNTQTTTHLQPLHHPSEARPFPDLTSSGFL

For `O=C(OCCN1CCCCC1)C(O)(c1ccccc1)c1ccccc1`, the Potency entry in test [1], in test [2], in test [3], in test [4], in [6] and in test [7] was “inactive” in each case. In addition, the Potency entry in [9], in [10], in [11], in [12], in [13] and in [14] was “inactive” in each case. The Potency entry (in test [15]; with Aromatase (Homo sapiens); in [16]; in test [17]; in test [18]) was “inactive” throughout. Moreover, the compound was called inactive in test [5] and in test [8]. Besides, the max activation in [19] is -1.73%.
On to `CNC(=O)Oc1ccccc1C(=O)Nc1ccccc1`, for which the Potency result in test [1], in test [2], in test [4], in [6], in [7] and in test [9] was “inactive” in each case. Further, the Potency entry in [10], in test [11], in [12], in test [13], in test [14] and in test [15] was “inactive” in each case. For the same compound, the Potency result (with Aromatase (Homo sapiens); in test [16]; in test [18]) was “inactive” each time. Also, the result in test [5] and in test [8] was inactive. In test [17], the Potency was 23700 nM (active). In test [19], the max activation is -3.26%.
Take `CC(Cc1ccccc1)NC=O` (stereo unspecified): the Potency result in test [1], in test [2], in test [3], in test [4], in test [6] and in test [9] was “inactive” throughout. For the same compound, the Potency entry in [10], in [11], in [12], in [13], in test [14] and in test [15] was “inactive” throughout. Further, the Potency entry (in the test with Aromatase (Homo sapiens); in [16]; in test [17]; in test [18]) was “inactive” throughout. The outcome in test [5] and in test [8] was inactive. Further, the max activation in [19] was 0.0916%.
Take `CCNCC(O)c1cccc(O)c1` (stereo unspecified): the Potency entry in test [1], in test [2], in test [3], in test [4], in [6] and in test [7] was “inactive” each time. The Potency result in test [9], in test [10], in test [11], in test [12], in test [13] and in test [14] was “inactive” each time. The Potency entry (in the test with Aromatase (Homo sapiens); in test [16]; in test [17]; in test [18]) was “inactive” each time. Also, the outcome in [5] and in test [8] was inactive. In test [19], the max activation was 1.03%.
Consider `CC(=O)O[C@H]1C[C@H](O[C@H]2[C@@H](O)C[C@H](O[C@H]3[C@@H](O)C[C@H](OC4CC[C@@]5(C)[C@H](CC[C@@H]6[C@@H]5CC[C@]5(C)[C@@H](C7=CC(=O)OC7)CC[C@]65O)C4)O[C@@H]3C)O[C@@H]2C)O[C@H](C)[C@H]1O[C@@H]1O[C@H](CO)[C@@H](O)[C@H](O)[C@H]1O` (stereo partly specified), for which the Potency result in test [1], in [3], in test [4], in test [6], in test [7] and in test [9] was “inactive” each time. Also, the Potency result (in [10]; in [11]; in [15]; with Aromatase (Homo sapiens); in [16]; in test [17]) was “inactive” each time. In addition, in test [18], the Potency entry is “inactive”. In addition, the Potency in [2] was 47.3 nM (active); in [12], 107 nM (active); in test [14], 67.4 nM (active). Also, the outcome in [5] and in test [8] was inactive. Moreover, the max activation in test [19] is -3.5%.
On to `Cc1nnc2n1-c1ccc(Cl)cc1C(c1ccccc1)=NC2`, for which the Potency in test [1] was 13300 nM (active). In addition, the Potency result in test [2], in test [3], in [4], in test [6], in test [7] and in test [9] was “inactive” in each case. Besides, the Potency entry in test [10], in test [11], in test [12], in [13], in test [14] and in test [15] was “inactive” in each case. Also, the Potency entry (in the test with Aromatase (Homo sapiens); in test [16]; in test [17]; in [18]) was “inactive” throughout. The compound was classed as inactive in test [5] and in test [8]. The max activation in test [19] was -0.769%.

For the origin of these results see PubChem BioAssay (Tox21).
